From PubChem
Pf Dd2 inh: Plasmodium falciparum Dd2 growth inhibition. P. falciparum Dd2 growth, SYBR Green, 72 h. Potency, µM (top dose mostly 28.9 µM), for the others: at the top dose activity, negative = inhibition, actives largely listed as inhibitors. 120,000 tested, 4.3% active. AID 1347417; active = well fitted inhibition curve with a large enough effect;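 note: plate controls were DMSO vehicle for no effect and reference drug for full effect; nearly all actives have a fitted effect of over 65% in size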
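Infected erythrocytes (Dd2, 0.3% parasitemia, 2.5% hematocrit final) are added to compound in RPMI-1640/Albumax II medium, grown 72 h at 37C in low oxygen, then lysed with saponin/Triton-X containing SYBR Green and read by fluorescence.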
* marks the source's active call; other numbers are inactive results; i = inactive; ! = a repeat was not active; [ ] = another dose, or the depositor's remark. Only a selection was taken, and hits are over-represented in it overall. Potency is the fitted concentration of half-maximal effect.

SMILES | Pf Dd2 inh
CCOC(=O)c1cnc2c(ccc3ccccc32)c1Nc1ccccc1OC | 8.6%
N#C/C(=C/c1cn(Cc2ccccc2Cl)c2ccccc12)C(=O)Nc1cccc(Cl)c1 | i
Cc1cc(NC(=O)CCS(=O)(=O)c2cc3c4c(c2)CCN4C(=O)CC3)ccc1Br | 15.0%
Fc1ccc(-c2ccc3ncc(Nc4ccccn4)n3n2)cc1 | 5.62µM*
COc1ccc(OCc2nc(C)c(CCO)c(=O)n2CC(=O)Nc2cccc(OC)c2)cc1 | -22.0%
COc1ccccc1OCCn1c(COc2cc(C)ccc2C)nc2ccccc21 | 6.31µM*
COc1ccc(C(=O)NCCn2cc(SCC(=O)Nc3ccc(C)cc3)c3ccccc32)cc1 | -28.0%
CN(C)Cc1cc(CC2(NCc3ccc4c(c3)OCO4)COC2)no1 | -9.5%[44.1 µM]
Cc1ccccc1-c1cnc2n[nH]c(-c3ccccc3)c2n1 | i
CCOc1ccc(NC(=O)C2CCCN(c3nnc(C)c4c(C)n(-c5ccccc5)nc34)C2)cc1 (stereo unspecified) | 5.9%
O=C1NCCOCCN(C(=O)NCCc2ccccc2)[C@@H]2CCCC[C@H]12 | 13.2%
COc1ccccc1-c1cc(C(=O)NC(C)C)c2cnn(C)c2n1 | -17.3%
Nc1ccc(-c2cccc(CN3CCCC3)c2)cc1 | -10.1%
COCCc1noc(-c2ccccc2OC2CN(C(=O)c3cnccn3)C2)n1 | 49.5%
Cc1nn(C)c(C)c1CCCN(C)C(=O)c1ccc2c(c1)C(O)CCCCCN2C (stereo unspecified) | i
COCc1nc(C2CCN(C(=O)c3ccco3)C2)no1 (stereo unspecified) | -22.2%
CC(C)C(=O)NCC1CN(Cc2ccccc2)C(=O)c2c(ccnc2-c2ccc(OCC(=O)O)cc2)O1 (stereo unspecified) | 1.12µM*
Cc1ccc(C(=O)N2CCc3sc(C(=O)NCc4ccc(F)cc4F)cc3C2)cc1 | -14.3%
OC1CC(c2cc(N3CCc4c(Cl)cccc4C3)ncn2)C1 (stereo unspecified) | -15.4%
COc1ccc(C(=O)N[C@@H]2CCC[C@@H]2C(=O)NCCC2=CCCCC2)cn1 | i
CCc1nc(-c2c3n(c(=O)n(CC(=O)Nc4cc(C)ccc4OC)c2=O)CCCC3)no1 | 25.7%
O=C1CO[C@H]2CCN(Cc3cccc(OC(F)(F)F)c3)CC[C@@H]2N1Cc1c[nH]c2ccccc12 | 7.94µM*
Cc1cc(-c2nc3ncccc3[nH]2)c(C)[nH]1 | 28.2µM*!
Fc1ccc(Nc2nc(-c3ccc(F)cc3)c3c(n2)-c2ccccc2OC3)cc1 | 3.0%
Cc1ccc2nc(C(=O)N[C@H]3COC[C@H]3Cc3cc(C)no3)cn2c1 | -3.3%
SMILES | Pf Dd2 inh
COc1ccc(S(=O)(=O)Nc2ccc(C)n(CC(=O)NCc3ccccc3)c2=O)cc1 | -12.9%
COc1ccc(OCc2nc(C(=O)N3CCCC(C(C)(C)O)C3)co2)cc1 (stereo unspecified) | -4.4%
CC(=O)N1CCc2c(sc3c2c(=O)n(-c2ccccc2)c(=O)n3CC(=O)Nc2ccccc2)C1 | 11.7%
CN(Cc1cccnc1)C(=O)CCC[C@H]1NC[C@@H]2C[C@H]1CN(Cc1ccccc1)C2 | -8.7%
Cc1ccc(NC(=O)N[C@@H]2C=C(C(=O)NCC(N)=O)C[C@@H](O)[C@@H]2O)cc1 | 5.8%[44.1 µM]
Cc1nnc([C@@H]2CC(F)(F)CN2C(=O)c2nn(C)c3ccccc23)o1 | -8.7%
NS(=O)(=O)c1ccc(NC(=O)CN2C(=O)COc3ccc(Cl)cc32)cc1 | 0.708µM*
CCN(CC)c1cc(C)c2cc(NC(=O)c3ccc(OC)c(OC)c3)ccc2n1 | -2.2%
Cc1ccc(CCNC(=O)Cn2c(-c3cccs3)cc3ccccc32)cc1 | 12.6µM*
CCOc1ccc(C2c3c(-c4cc(C)ccc4O)n[nH]c3C(=O)N2Cc2cccnc2)cc1OCC (stereo unspecified) | 11.2µM*
CCc1cccc(C)c1NC(=O)CCS(=O)(=O)c1cc(Br)cc2c1N(C(=O)C1CC1)CC2 | -18.6%
Cc1noc(C)c1-c1cnc2[nH]cc(CC(=O)NCc3cccnc3)c2c1 | -11.2%[44.1 µM]
CN(C)c1ccc(CN[C@H]2C[C@H]3C(=O)NC[C@@H](CCC(=O)NCc4ccccc4)N3C2)cc1 | -5.2%
CCn1c2ccccc2c2cc(NC(=O)COc3cccc(C)c3)ccc21 | i
CC(C)Oc1ccc(C(=O)N2CCC3(CC2)C(=O)N(C)c2ccccc23)cc1 | 8.91µM*
CC(C)c1nnc(C2CN(C(=O)C3CCCCC3)CC23CCOCC3)o1 (stereo unspecified) | -11.9%
COc1cccc(CCNC(=O)c2c(C)noc2-c2ccc3c(c2)OCO3)c1 | -12.6%
CCN(Cc1ccccc1)C(=O)[C@@]12CCCC[C@H]1N(CCOC)C(=O)CC2 | -13.7%
Cc1ccccc1NCc1nc2ccccc2n1CCOc1ccccc1 | 41.9%[5.79 µM]
CC(=O)N1CCC([C@@H]2CN(C3CCSCC3)C[C@H]2CO)CC1 | 0.6%
CCCNC(=O)C1CCN(c2ncnc3c2nc2n3CCCCC2)CC1 | -8.7%
COc1ccc(NC(=O)c2nnn(-c3ccc(C(C)C)cc3)c2C)c(OC)c1 | i
Cc1ccc2nc(COCC(=O)N[C@H]3CC[C@@H]4CCC[C@@H]43)[nH]c2c1 | -13.5%
O=C(N[C@@H]1CN(Cc2ccccc2)C[C@H]1CO)c1ccnnc1 | 8.6%
CCc1nc(SC)ncc1C(=O)N1CCN(c2cc(Cl)ccc2C)CC1 | i
SMILES | Pf Dd2 inh
CCOc1ccc(S(=O)(=O)N2CCCN(C)c3ccccc32)cc1 | -24.7%
Cc1cc(Br)ccc1NC(=O)c1c(C)oc2ncnc(N3CCCCC3)c12 | -0.6%
Cn1nccc1CN1CCCC2(CNc3ccccc3[S+](=O)([O-])N2)C1 (stereo unspecified) | -3.0%
Cc1cccc(N2CCN(C(=O)c3cc4c(=O)n(C)c5ccccc5c4s3)CC2C)c1 (stereo unspecified) | 4.8%
O=C(N[C@H]1CCN2C(=O)N(c3ccc(F)c(Cl)c3)C(=O)[C@@H]2C1)c1ccncc1 | -23.8%[44.1 µM]
COc1cc2c(cc1OC)C(COc1cc(C)cc(C)c1)N(C(=O)c1ccc(S(=O)(=O)N3CCCC3)cc1)CC2 (stereo unspecified) | 3.16µM*
Cc1cccc(N(C)c2nc3ccccc3c3nnc(C)n23)c1 | 0.447µM*
Cn1nc(OC(C)(C)C(=O)NCCc2ccccc2)c2cc(CN3CCCC3)ccc21 | -3.5%[44.1 µM]
O=C1NCCCCCCN(Cc2cccc(F)c2)[C@H]2C[C@H](C(=O)N3CCc4ccccc4C3)C[C@@H]12 | 3.55µM*
COc1cc2c(cc1OC)C(CNC(=O)c1ccccc1)N(C(=O)Nc1ccccc1F)CC2 (stereo unspecified) | i
O=C(Cc1ccccc1F)N1CCC(c2noc(-c3cccnc3)n2)C1 (stereo unspecified) | i[5.79 µM]
CCCC(=O)NC(C)C(=O)N1CCN(c2ccccn2)CC1 (stereo unspecified) | 6.7%
O=C(CN1C(=O)CCC1=O)N1CCC(CCOc2ccccc2F)C1 (stereo unspecified) | i
COc1cc(C2c3c(-c4cc(C)ccc4O)n[nH]c3C(=O)N2Cc2cccnc2)cc(OC)c1OC (stereo unspecified) | -7.8%
CCC(=O)N1CCC2(CC1)CC(N(Cc1ccccc1)C1CC1)CCO2 (stereo unspecified) | -19.8%
CC(C)Oc1ccc(CNC(=O)CCCN2C(=O)CCn3nc(-c4cccn4C)cc32)cc1 | 3.9%
Cc1cnc(CCNC(=O)C2CC2)n1CC1CC1 | i
Cc1ccc(S(=O)(=O)N(CC(O)Cn2c3ccccc3c3ccccc32)c2cccc(C(N)=O)c2)cc1 (stereo unspecified) | 10µM*
Cn1cc(-c2cc(-c3ccncc3)c3cncn3c2)cn1 | i
COc1c(F)cccc1C(=O)N1CCC(Cc2ccc(C(=O)O)cc2)C1 (stereo unspecified) | -15.3%
